Test results from PubChem BioAssay AID1159580 (chemical genetic matrix, 2015).
Screen size: about 5,500 compounds; about 2,000 (36%) were called active. Not shown: some 18% with an inconclusive outcome. Rule as the data show it: active = normalized growth mostly below about 0.91 (no sharp cut-off); inconclusive = no clear call, values can overlap the other calls; inactive = mostly above about 0.92. The list shows a part of the results.

Assay: chemical genetic growth profiling, strain panel (AID 1159580);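 also: tested at 20 µM; growth read once vehicle control cultures reached saturation at 30 °C; 1 = growth at the plate median or of vehicle wells; lower values mean less growth of the strain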
Settings: S. cerevisiae deletion strains, growth OD

Measured: normalized growth

COc1[nH]c2ccc(F)cc2c1C(=O)OCC1CCN(CCNS(C)(=O)=O)CC1
inactive: locus YAL040C, strain CLN3, hits give low values 0.958 | locus YCL061C, strain MRC1 (second series), hits give low values 0.994 | locus YDR150W, strain NUM1, hits give low values 0.986 | locus YDR363W, strain ESC2, hits give low values 0.995 | locus YER002W, strain NOP16, hits give low values 1.01 | locus YGR078C, strain PAC10, hits give low values 1.02 | locus YJR075W, strain HOC1, hits give low values 1.01 | locus YNL153C, strain GIM3, hits give low values 1.01 | locus YNL175C, strain NOP13, hits give low values 1 | locus YNL197C, strain WHI3, hits give low values 1.02 | locus YNL224C, strain SQS1, hits give low values 1.01 | locus YOR083W, strain WHI5 (second series), hits give low values 0.993 | locus YPL241C, strain CIN2, hits give low values 1.01
